The list is not random: actives were taken first. Their share in the collection is about 7.4%.
Rab9 prom act: Rab9 promoter activation | Huh7 Rab9 promoter-luciferase reporter, luminescence, 24 h | Potency, µM (doses to about 9.22 µM), most hits filed as activators | actives 2.8% (n = 320,000) | AID 485297; note: nearly all actives have a fitted effect of over 60% in size
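Rab9 promoter-driven luciferase in stably transfected Huh7 cells; 1500 cells/well rested 2 h, exposed to compound in DMSO for 24 h at 37 °C, 5% CO2. Luminescence read 10 min after adding luciferase reagent at ambient temperature.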
ELG1 genotoxic: genotoxicity induction in ELG1-luciferase HEK293T cells; Potency, µM (doses to about 46 µM), most hits filed as activators; HEK293T ELG1-luciferase reporter, luminescence, 16 h; actives 1.3% (n = 330,000); note: nearly all actives have a fitted effect of over 60% in size
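HEK293T cells expressing luciferase-tagged ELG1 were exposed to compound or DMSO vehicle for 16 hr at 37 °C and 5% CO2. Luciferase activity was then measured with ONE-Glo after 30 min at room temperature.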
SMN2 splice up: enhancers of SMN2 splice variant expression. HEK293 SMN2-luciferase splicing reporter, luminescence, 30-36 h. Potency, µM (top dose mostly 46.1 µM), most hits filed as activators. actives 2.8% (n = 210,000); note: nearly all actives have a fitted effect of over 55% in size
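HEK293 cells carry an SMN2 […]–luciferase reporter in which exon 7 inclusion puts luciferase in frame. Cells were plated 10-12 h before compound addition, then incubated 30-36 h at 37C. ONE-Glo luminescence was read; sodium butyrate at 4.5 mM final served as control.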
FLuc counter: firefly luciferase modulation, counter-screen for miR-21 project | P08659 | purified FLuc, Km substrates, luminescence inhibition | Potency, µM (highest dose often 57.5 µM), most hits filed as inhibitors | actives 6.9% (n = 360,000); note: nearly all actives have a fitted effect of over 55% in size
Target sequence (P08659 whole entry, looked up): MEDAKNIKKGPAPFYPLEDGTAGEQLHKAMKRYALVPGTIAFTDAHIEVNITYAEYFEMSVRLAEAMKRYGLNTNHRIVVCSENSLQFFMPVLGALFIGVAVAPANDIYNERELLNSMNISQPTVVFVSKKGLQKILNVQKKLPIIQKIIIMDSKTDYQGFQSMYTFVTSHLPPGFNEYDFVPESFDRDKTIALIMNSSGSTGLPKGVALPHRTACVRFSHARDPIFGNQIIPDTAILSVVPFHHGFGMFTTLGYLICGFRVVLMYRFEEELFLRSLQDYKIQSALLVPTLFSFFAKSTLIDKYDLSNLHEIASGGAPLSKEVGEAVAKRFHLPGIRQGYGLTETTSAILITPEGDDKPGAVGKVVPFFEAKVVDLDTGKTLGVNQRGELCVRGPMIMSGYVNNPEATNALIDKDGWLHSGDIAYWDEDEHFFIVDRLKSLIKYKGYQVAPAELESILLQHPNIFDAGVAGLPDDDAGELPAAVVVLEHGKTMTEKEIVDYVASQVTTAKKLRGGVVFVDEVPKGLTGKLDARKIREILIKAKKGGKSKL
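Biochemical qHTS of compounds, final roughly 60 µM downward over six points, against 10 nM purified firefly luciferase using Km concentrations of substrates (10 uM D-luciferin, 10 uM ATP) in Tris acetate pH 7.5 buffer; luminescence output.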
NPC1 promoter act: activators of NPC1 promoter; actives 2.4% (n = 320,000); Potency, µM (doses to about 9.22 µM), most hits filed as activators; AID 485313; Huh7 NPC1 promoter luciferase reporter, 24 h; note: nearly all actives have a fitted effect of over 60% in size
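Stable NPC1-promoter luciferase Huh7 line; cpd (DMSO) 24 h, 37 °C, 5% CO2; Amplite luciferase reagent 10 min RT; luminescence readout. qHTS format.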
Luc counter: counter-screen: inhibitors of Kinase-Glo firefly luciferase; Potency, µM (doses to about 38.3 µM), most hits filed as inhibitors; actives 0.28% (n = 200,000); Kinase-Glo luciferase, ATP luminescence, 8 min; Q27757; note: nearly all actives have a fitted effect of over 60% in size
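Kinase-Glo luciferase light output from ATP and luciferin was measured with 10 uM ATP, within the enzyme's linear range. Buffer: 50 mM imidazole pH 7.2, 50 mM KCl, 7 mM MgCl2, 0.01% Tween 20, 0.05% BSA; luminescence read after 8 min at ambient temperature.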
Large screens that a line does not name were inactive. Calls come from the whole dose curve; as a rule, active = well fitted curve in the direction sought with a large enough effect; inconclusive = small, poorly fitted or top-dose-only effect, or another doubt; inactive = no such curve, though single readings can be large; an effect the other way counts as inactive or inconclusive.

COc1ccc(C(=O)N2CCN(c3ccc(NC(=O)c4cccs4)cc3)CC2)cc1	none (no result: SMN2 splice up, Luc counter)
N#Cc1ccccc1S(=O)(=O)N1CCN(C(=O)C2CCCC2)CC1	none (no result: SMN2 splice up, Luc counter)
O=C(c1ccco1)N(CCCN1CCOCC1)c1nc(-c2ccc(F)cc2)cs1	none
COc1ccc2cc3cc(C(=O)N4CCCCCC4)oc3nc2c1	Rab9 prom act 0.5µM, ELG1 genotoxic 2.6µM, FLuc counter 1.9µM, NPC1 promoter act 0.89µM (no result: SMN2 splice up, Luc counter)
COC(CNC(=O)c1ccc2nc(-c3ccccc3)c(-c3ccccc3)nc2c1)OC	none
CC(C)Cn1cc(C(=O)N2CCN(c3cccc(Cl)c3)CC2)c2c3ccccc3n(C)c2c1=O	none (no result: Rab9 prom act, ELG1 genotoxic, NPC1 promoter act, Luc counter)
COc1ccc(CCCc2nnc(SCC(=O)Nc3ccc(Cl)cc3)o2)cc1	none (no result: Rab9 prom act, ELG1 genotoxic, NPC1 promoter act, Luc counter)
CCOC(=O)Cc1csc(NC(=O)COc2ccc3ccccc3c2)n1	FLuc counter 13.5µM
COCc1c(C(=O)NCCc2ccc(OC(F)F)cc2)oc2ccccc12	none (no result: Rab9 prom act, SMN2 splice up, FLuc counter, NPC1 promoter act, Luc counter)
N[C@@H](Cc1ccc(O)cc1)C(=O)Nc1ccc2ccccc2c1	FLuc counter inconclusive (no result: SMN2 splice up, Luc counter)
CN(C)c1ccc(/C=C2\SC(=O)N(CCc3nnc(N)s3)C2=O)cc1	Rab9 prom act inconclusive, ELG1 genotoxic inconclusive, FLuc counter 0.13µM, NPC1 promoter act 0.1µM (no result: SMN2 splice up, Luc counter)
CCN(CC)c1ccc(S(=O)(=O)N2CCOCC2)cc1NC(=O)Nc1ccccc1	none (no result: Rab9 prom act, SMN2 splice up, FLuc counter, NPC1 promoter act, Luc counter)
CCOc1ccc(-n2c(=O)c3c(C)c(C)sc3n(Cc3c(F)cccc3Cl)c2=O)cc1	none (no result: Rab9 prom act, ELG1 genotoxic, NPC1 promoter act, Luc counter)
COCCNC(=O)COc1ccc(C)cc1C	none
NC(=O)C1CC(=O)N(c2ccc(OCC(=O)Nc3ccccc3F)cc2)C1 (stereo not given)	Rab9 prom act 2.2µM, ELG1 genotoxic inconclusive, FLuc counter 17µM, NPC1 promoter act inconclusive (no result: SMN2 splice up, Luc counter)
CC(=O)c1ccc(NC(=O)CSc2nnc(NC(=O)c3ccco3)s2)cc1	Rab9 prom act inconclusive, ELG1 genotoxic inconclusive, FLuc counter 2.39µM, NPC1 promoter act inconclusive (no result: SMN2 splice up, Luc counter)
CC(=O)OC1CC(c2cc(C(C)(C)C)c(O)c(C(C)(C)C)c2)=NO1 (stereo not given)	none (no result: SMN2 splice up, Luc counter)
COc1ccc(S(=O)(=O)N(CC(=O)Nc2ccc(OC)cc2OC)c2ccc(Cl)cc2)cc1	none (no result: Rab9 prom act, ELG1 genotoxic, NPC1 promoter act, Luc counter)
O=c1c2cccnc2[nH]c(=S)n1CCCN1CCN(c2ccc(F)cc2)CC1	SMN2 splice up 7.9µM
Cc1cc2sc3nc(=O)n(-c4ccccc4)c(=O)n3c2cc1C	Rab9 prom act 3.2µM, ELG1 genotoxic inconclusive, FLuc counter 17µM, NPC1 promoter act inconclusive (no result: SMN2 splice up, Luc counter)
N#C/C(=C\c1ccc2c(c1)OCCO2)C(=O)NC1CCCCC1	ELG1 genotoxic inconclusive, FLuc counter 4.78µM (no result: SMN2 splice up)
Cc1cc(C)cc(OCC(=O)Nc2ccc(-c3nc4ccccc4o3)cc2)c1	SMN2 splice up 6.3µM (no result: Rab9 prom act, ELG1 genotoxic, NPC1 promoter act, Luc counter)
COc1ccc(C(=O)COC(=O)CNC(=O)c2ccccc2)cc1F	none (no result: SMN2 splice up, Luc counter)
COc1cccc(CNC(=O)CN2C(=O)N(c3cccc(Cl)c3)S(=O)(=O)c3ccccc32)c1OC	none (no result: Rab9 prom act, ELG1 genotoxic, SMN2 splice up, NPC1 promoter act, Luc counter)
O=C(CSc1ccccn1)c1ccc(F)cc1	Rab9 prom act inconclusive, ELG1 genotoxic inconclusive, FLuc counter 19µM, NPC1 promoter act inconclusive
COc1ccc(OC)c(NC(=O)c2ccc(OCC(=O)N3CCOCC3)c(OC)c2)c1	none (no result: SMN2 splice up, Luc counter)
Cc1ccc(S(=O)(=O)N/N=c2\sc3ccccc3n2C)cc1	none
COc1cccc(C(=O)Nc2ccc3nc(SCC(=O)N4CCOCC4)sc3c2)c1	FLuc counter 15µM (no result: Rab9 prom act, ELG1 genotoxic, SMN2 splice up, NPC1 promoter act, Luc counter)
O=C(COc1ccccc1F)Nc1ccc2c(c1)OCCO2	Rab9 prom act 3.16µM, ELG1 genotoxic 10.3µM, FLuc counter 6.75µM, NPC1 promoter act 1.78µM (no result: SMN2 splice up, Luc counter)
COc1cccc(NC(=O)Cn2c(=O)n(C)c(=O)c3sc4c(c32)COC(C)(C)C4)c1	none (no result: SMN2 splice up, Luc counter)
COc1ccc(NC(=O)C2CC(=O)N/C(=N/N=C/c3ccccc3)S2)cc1 (stereo not given)	ELG1 genotoxic inconclusive (no result: SMN2 splice up, Luc counter)
COc1ccccc1-[n+]1c(C)cc(/C=C2\Sc3ccccc3N2C)cc1C	FLuc counter 2.39µM (no result: SMN2 splice up, Luc counter)
CCOC(=O)c1cc2c(nc1NC(=S)NCc1ccccc1)CCCC2	Rab9 prom act inconclusive, ELG1 genotoxic inconclusive, SMN2 splice up 11.2µM, FLuc counter inconclusive, NPC1 promoter act inconclusive
O=C1NC(c2cccs2)Nc2sc3c(c21)CCCC3 (stereo not given)	Rab9 prom act 3.55µM, SMN2 splice up inconclusive, FLuc counter 6.75µM, NPC1 promoter act 2.82µM
COC(=O)c1sccc1NC(=O)c1c(C)c(-c2cccc(Cl)c2)nc2ccccc12	none
